# Measurements as given in PubChem BioAssay (Tox21).
# Results filed as inconclusive are left out. Where a call stands in place of a potency, no number is given. Calls of active or inactive are those of the source. Calls come from the whole dose curve; as a rule, active = well fitted cell-killing curve with a large enough effect in the repeat runs; inconclusive = weak or mixed curves; inactive = no such curve, though single readings can be large or run the other way.
# Assay: qHTS assay to identify small molecule antagonists of the androgen receptor (AR) signaling pathway - cell viability counter screen (AID 743033; note: nearly all actives have a fitted effect of over 45% in size)
# Details: AR-bla HEK293 viability, CellTiter-Glo luminescence, 16 h; series mostly up to 58.5 µM
# Description: National Center for Advancing Translational Sciences [NCATS]
# NIH Chemical Genomics Center [NCGC]
# U.S. Environmental Protection Agency [EPA]
# National Institutes of Environmental Health Sciences [NIEHS]
# National Toxicology Program [NTP]
# U.S. Food and Drug Administration [FDA]
# Androgen receptor (AR), a nuclear hormone receptor, plays a critical role in AR-dependent prostate cancer and other androgen related diseases. Endocrine disrupting chemicals (EDCs) and their interactions with steroid hormone receptors like AR may cause disruption of normal endocrine function as well as interfere with metabolic homeostasis, reproduction, developmental and behavioral functions. To identify the compounds that inhibit AR signaling, GeneBLAzer AR-UAS-bla-GripTite cell line (Invitrogen, Carlsbad, CA, USA) containing a beta-lactamase reporter gene under control of an Upstream Activator Sequence (UAS) stably integrated into HEK293 cells was used to screen the Tox21 10K compound library. The cytotoxicity of the Tox21 compound library against the AR-bla cell line was tested in parallel by measuring the cell viability using CellTiter-Glo assay in the same wells.
# Tox21 Assay Protocol Summary:
# AR-bla cells were dispensed at 2,000 cells/5 uL of assay medium per well into black wall/clear-bottom 1536-well plates using a Multidrop Combi (ThermoFisher Scientific, Waltham, MA) dispenser. After the assay plates were incubated at a 37C and 5% CO2 for 4 hr, 23 nL of compounds dissolved in DMSO, positive controls or DMSO only was transferred to the assay plate by a Pintool station (Kalypsys, San Diego, CA), followed by addition of 1 uL of agonist (R1881) in culture medium using a Bioraptr Flying Reagent Dispenser (FRD) workstation (Beckman Coulter, Indianapolis, IN, USA). The plates were incubated at a 37C and 5% CO2 for 16 h. After 1 uL of LiveBLAzerTM B/G FRET substrate was added using a Bioraptr FRD, the plates were incubated at room temperature for 2 h and fluorescence intensity was measured by an Envision plate reader (PerkinElmer, Shelton, CT). For cell viability readout that measures cytotoxicity, 4 ul/well of CellTiter-Glo reagent was added into the assay plates using a Bioraptr FRD. After 30 min incubation at room temperature, the luminescence intensity in the plates was measured using a ViewLux (PerkinElmer) plate reader.
row,Structure (SMILES),Potency
1,Cc1cccc(C)c1NC(=O)CN1CCCC1,inactive
2,C1CCN(CN2CCCCC2)CC1,inactive
3,CCOC(=O)CC(O)(CC(=O)OCC)C(=O)OCC,inactive
4,C[C@@H](O)[C@H]1C(=O)N2C(C(=O)O)=C(S[C@@H]3CN[C@H](CNS(N)(=O)=O)C3)[C@H](C)[C@H]12,inactive
5,CCOc1cc(OCC)c(C(C)=O)cc1OCC,inactive
6,CCC1=C(C)CN(C(=O)NCCc2ccc(S(=O)(=O)NC(=O)NC3CCC(C)CC3)cc2)C1=O (stereo not given),inactive
7,Cc1cc(C)n(CO)n1,inactive
8,C1=COCCC1,inactive
9,Clc1cccc(C(c2ccc3nc[nH]c3c2)n2ccnc2)c1 (stereo not given),inactive
10,COc1ccc(C(=O)Nc2ccccc2)cc1[N+](=O)[O-],inactive
11,CC(C)CCCCCCCOC(=O)c1ccc(C(=O)OCCCCCCCC(C)C)c(C(=O)OCCCCCCCC(C)C)c1,inactive
12,Nc1cccc2c(=O)[nH][nH]c(=O)c12,inactive
13,CC(C)(C)c1ccc(CCC=O)cc1,inactive
14,O=Cc1ccc(Cl)c([N+](=O)[O-])c1,inactive
15,CCCCCCC/C=C/C=O,inactive
16,CCOc1ccc2c(c1)C(C)CC(C)(C)N2 (stereo not given),inactive
17,Cc1c(Nc2ncccc2C(=O)O)cccc1C(F)(F)F,inactive
18,Nc1ccccc1Nc1ccccc1,inactive
19,CC(=O)c1ccc(Cl)c(Cl)c1Cl,inactive
20,CC(C)=CCC[C@H](C)CCO,inactive

row,Structure (SMILES),Potency
1,O=C(O)c1ccccc1-n1cc(C(=O)O)c(=O)c2cc(Nc3c(F)cc(F)cc3Cl)c(Cl)cc21,inactive
2,O=c1[nH]nc(-c2ccc([N+](=O)[O-])o2)o1,inactive
3,NC(=O)c1ccccc1,inactive
4,CC(C)(C(=O)O)c1ccc(C(O)CCCN2CCC(C(O)(c3ccccc3)c3ccccc3)CC2)cc1 (stereo not given),inactive
5,C=CC(O)CCCCC (stereo not given),inactive
6,CCc1c(C)[nH]c2c1C(=O)C(CN1CCOCC1)CC2 (stereo not given),inactive
7,CC[C@H](NC(C)C)[C@H](O)c1ccc(O)c2[nH]c(=O)ccc12,inactive
8,CCc1ccc2c(c1)C(=O)c1ccccc1C2=O,inactive
9,O=C(O)CCc1nc2ccccc2[nH]1,inactive
10,O=[N+]([O-])c1cccc(I)c1,inactive
11,Cc1cc(N)n(-c2ccccc2)n1,inactive
12,CCC(CC)C(=O)O,inactive
13,CC1=C(C)C(=O)C(CCCCC#CCCCC#CCO)=C(C)C1=O,inactive
14,O=c1[nH][nH]c2ccccc12,inactive
15,C(/C=C/C=C/Nc1ccccc1)=Nc1ccccc1,inactive
16,CCCCCCCCNC,inactive
17,O=S(=O)(O)c1cc(Cl)c(Cl)cc1Cl,inactive
18,CO[C@@H]1COCC[C@@H]1N[C@@H]1CC[C@@](C(=O)N2CCc3ncc(C(F)(F)F)cc3C2)(C(C)C)C1,inactive
19,NC(=O)c1ccccc1C(N)=O,inactive
20,CCCCCCCCCCCC(=O)OCC,inactive
